Assay: modulators of CIT2-GFP expression in yeast, confirmation, S. cerevisiae, GFP fusion, cherry picks, mother/daughter gates (AID 2274)
Conditions: S. cerevisiae CIT2-GFP strain, flow cytometry, 3 h; measured here: daughter cell gate; at 10 µM; stronger effect = higher value

SMILES | GFP response, % of DMSO [%]
O=C(/C=C/c1ccc(F)cc1)NC(=S)NNC(=O)c1cnccn1 | 101
Cc1ccc(/C=C/C(=O)c2ccc(C)cc2)cc1 | 102
Cc1nn(Cc2ccc([N+](=O)[O-])cc2)c(=O)n1-c1cccc(Cl)c1 | 101
Cn1c(=O)[nH]c(=O)c2c1nc(N1CCCCC1)n2CCOc1ccccc1 | 101
COC(=O)NC1CCC(CC2CCC(NC(=O)OC)CC2)CC1 (stereo not given) | 105
COCCNC(=O)c1ccc(Cl)c(Cl)c1 | 103
COc1cc(-c2nc3ccccn3c2NCC2CCCO2)ccc1O (stereo not given) | 108
CC(=O)Nc1ccc(NC(=O)c2nc(S(=O)(=O)Cc3cccc(C)c3)ncc2Cl)cc1 | 103
O=C(COc1ccccc1[N+](=O)[O-])Nc1ccc(NC(=O)c2cc3ccccc3o2)cc1 | 92.1
CCOC(=O)/C(=N\NC(=O)c1ccccc1)c1ccccc1 | 100
COC(=O)c1ccc(N2C(=O)CC(Sc3n[nH]c(C)n3)C2=O)cc1 (stereo not given) | 108
CC(C)C(=O)NC(c1cccs1)c1cc([N+](=O)[O-])c2cccnc2c1O (stereo not given) | 101
Cc1ccc(/C=N/Nc2ncc(Cl)cc2Cl)s1 | 95.4
CCOC(=O)Cc1csc(NC(=O)c2sc3nc4c(C)cc(C)cc4cc3c2N)n1 | 110
Cn1cc([N+](=O)[O-])c(C(=O)Nc2nc(-c3ccc(Cl)cc3)cs2)n1 | 97.6
CCCCOC(=O)C1CCC[C@@H](C)N1 (stereo not given in full) | 101
CCN=C(NCC)SC1CC(=O)N(c2cccc(OCC)c2)C1=O (stereo not given) | 103
COc1ccc(NC2=C(Cl)C(=O)N(CCc3ccccc3)C2=O)c(OC)c1 | 98.4
COc1ccccc1-c1noc(CCC(=O)Nc2cccc(C(F)(F)F)c2)n1 | 101
COc1ccc(-c2csc(N(CC(C)C)C(=O)c3ccco3)n2)cc1 | 101

SMILES | GFP response, % of DMSO [%]
CC(=O)Nc1ccc(-c2csc(NC(=O)c3ccc(C)o3)n2)cc1 | 106
CNc1cc(CSC)nc(SCc2ccc(Cl)cc2Cl)n1 | 86.2
O=C1C(CSCc2ccccc2)NC(=S)N1c1ccccc1 (stereo not given) | 102
COCCn1c(=N)c(C(=O)NCc2ccco2)cc2c(=O)n3ccccc3nc21 | 97.6
Cc1ccc(-c2csc(NC(=O)c3ccno3)n2)cc1 | 99.2
Cc1cccc(CN2CCSc3sccc3C2=O)c1 | 114
COC(=O)c1ccc(/C=C/C(=O)c2ccc(OC)cc2)cc1 | 100
CCOC(=O)CCS(=O)(=O)c1nc(-c2ccccc2)cc(C(F)(F)F)n1 | 106
CCCN(Cc1nnc(-c2ccccc2Cl)o1)C(=O)c1cc([N+](=O)[O-])cc([N+](=O)[O-])c1 | 94
COc1ccc(-c2[nH]ncc2N=Nc2ccccc2)cc1 | 98.4
Cc1cccc(Cn2cc(/C=C/[N+](=O)[O-])c3ccccc32)c1 | 95.6
OC1(c2ccc(F)cc2)CSC(=Nc2cccnc2)N1Cc1ccco1 (stereo not given) | 106
COc1cc(/C=C2\N=C(C)OC2=O)cc(Cl)c1OC(C)=O | 112
O=c1c2c(-c3ccc(Cl)cc3)csc2ncn1/N=C/c1cccc([N+](=O)[O-])c1O | 98.3
O=[N+]([O-])c1cc(O)c2ncccc2c1 | 112
CCc1nnc(NC(=O)c2ccc(S(=O)(=O)N(CC(C)C)CC(C)C)cc2)o1 | 103
CCn1c(=O)c(C(=O)NCc2ccc(OC)cc2)c(O)c2ccccc21 | 101
CS(=O)(=O)N1N=C(c2ccco2)CC1c1ccc(Cl)cc1 (stereo not given) | 100
CC1(C)CCN2CCC(C)(C)c3c(O)ccc1c32 | 123
O/C=c1\ccc2cccc3nc(C(F)(F)F)nc1c23 | 171
